Data taken from PubChem BioAssay (NCATS).
Several values for one entry are separate records, joined by “and”; a condition that tells them apart may be missing. Equal entries are not always repeated. Inconclusive results are not listed. Activity calls are given as the source filed them. Calls come from the whole dose curve; as a rule, active = well fitted curve in the direction sought with a large enough effect; inconclusive = small, poorly fitted or top-dose-only effect, or another doubt; inactive = no such curve, though single readings can be large; an effect the other way counts as inactive or inconclusive.

Test: Primary qHTS for inhibitors of nuclear receptor binding SET domain protein 2 (NSD2) in an isogenic RCH-ACV NSD2 p.E1099K mutant (9B) (AID 1645876)
Conditions: RCH-ACV NSD2 E1099K (9B) viability, CellTiter-Glo, 72 h; series mostly up to 44.9 µM
Note: nearly all actives have a fitted effect of over 70% in size.
Potency is the fitted concentration of half-maximal effect.

| SMILES | Potency |
| --- | --- |
| C=C1C(=O)O[C@@H]2C[C@@H](C)[C@]34C[C@]5(C(=O)O[C@H]6CC(C)=C([C@H](C)CCCO)[C@H](OC(=O)C(C)CC)[C@H]65)[C@@H](C(C)=C3C[C@@H]12)[C@H]4OC(C)=O (stereo partly specified) | 2.16 µM (active) |
| Fc1ccccc1CNCc1ccc(-c2ccnc3[nH]ccc23)cc1 | 16.3 µM (active) |
| CCCCc1nc(C)c(CC(=S)N(C)C)c(=O)n1Cc1ccc(-c2ccccc2-c2nn[nH]n2)cc1 | inactive |
| Clc1ccccc1CNCC1CCC(CNCc2ccccc2Cl)CC1 (stereo unspecified) | 18.3 µM (active) |
| CNc1nc(-c2ccc3c(N)n[nH]c3c2)cc(N2CC(C(=O)NC3CCCCC3)CCC2C)n1 (stereo unspecified) | 0.578 µM (active) |
| CC[C@H]1OC(=O)[C@H](C)[C@@H](O[C@H]2C[C@@](C)(OC)[C@@H](O)[C@H](C)O2)[C@H](C)[C@@H](O[C@@H]2O[C@H](C)C[C@H](N(C)C)[C@H]2O)[C@](C)(O)C[C@@H](C)/C(=N/OCOCCOC)[C@H](C)[C@@H](O)[C@]1(C)O | inactive |
| C[C@@H](CN1CCC(n2c(=O)[nH]c3cc(Cl)ccc32)CC1)NC(=O)c1ccc2ccccc2c1 | 10.3 µM (active) |
| CN(C)CC(=O)Nc1ccc2[nH]c(=O)c3ccccc3c2c1 | 20.5 µM (active) |
| C=C1C(=O)O[C@@H]2/C=C(/C)CC3C=C(C[C@H](OC(=O)/C(C)=C\C)[C@@H]12)C(=O)O3 (stereo partly specified) | 16 µM (active) |
| COc1ccc2c(c1)CN(C(=O)CCN1CCC(Cc3ccccc3)CC1)CCS2 | 11.2 µM (active) |
| COc1ccc(-c2nc(-c3cc(C(F)(F)F)cc(C(F)(F)F)c3)n(Cc3ccc(C(N)=O)cc3)c2-c2ccc(OC)cc2)cc1 | inactive |
| CNc1cc(OC)c(C(=O)N[C@@H]2CCN(Cc3ccccc3)[C@@H]2C)cc1Cl | 20.5 µM (active) |
| CC(=O)Nc1ccc(C(=O)Nc2ccccc2N)cc1 | 3.55 µM (active) and 3.72 µM (active) |
| CCOC(=O)CCC(=O)O[C@H]1[C@H](O[C@@H]2[C@@H](C)[C@H](O[C@H]3C[C@@](C)(OC)[C@@H](O)[C@H](C)O3)[C@@H](C)C(=O)O[C@H](CC)[C@@](C)(O)[C@H](O)[C@@H](C)C(=O)[C@H](C)CC2(C)O)O[C@H](C)C[C@@H]1N(C)C (stereo partly specified) | inactive |
| C=C(C(=O)O)C1CC2=C(C)C(=O)CC2C(C)CC1O (stereo unspecified) | 11.5 µM (active) |
| CCC(=O)Nc1cccc(Oc2nc(Nc3ccc(N4CCN(C)CC4)cc3OC)ncc2Cl)c1 | 16.3 µM (active) |

| SMILES | Potency |
| --- | --- |
| Cc1cc(CN)cc(C)c1NC(=O)c1ccc(-c2cc(Cl)ccc2Cl)o1 | 18.3 µM (active) |
| C=C1C(=O)O[C@@H]2C[C@@]3(C)CCC[C@H](C)C3=C[C@H]12 | 14.5 µM (active) |
| C=C1C(=O)O[C@@H]2[C@H]1[C@H](O)C[C@]1(C)[C@@H](O)CC=C(C)[C@@H]21 | 11.5 µM (active) |
| CC(C)c1ccc(NC(=O)C(c2ccccc2)N(C)C(=O)Cc2c[nH]c3ccccc23)cc1 (stereo unspecified) | 20.5 µM (active) |
| Cc1cc(C)c(NC(=O)N(Cc2ccc3c(c2)Cc2ccccc2-3)C2CCCCCC2)c(C)c1 | inactive |
| Cn1nccc1Nc1nccc(-c2ccn([C@H](CO)c3ccc(Cl)c(F)c3)c(=O)c2)n1 | 7.28 µM (active) and 7.42 µM (active) |
| C[N+]1(C)[C@@H]2CC[C@H]1CC(OC(=O)C(O)c1ccccc1)C2 (stereo partly specified) | inactive |
| CCOc1ccc(-c2nc(-c3cccc4c3CCC4NCCO)no2)cc1OCC (stereo unspecified) | 6.49 µM (active) |
| CCC(=O)c1cc(-c2ccc(Cl)cc2)n(-c2ccc(S(N)(=O)=O)cc2)c1C | 23 µM (active) |
| COc1cc2nc(-c3cc(F)ccc3O)nc(N[C@@H]3CNC[C@H]3C(C)(C)O)c2cc1OC | 4.59 µM (active) and 1.48 µM (active) |
| O=C(/C=C/n1cnc(-c2cc(C(F)(F)F)cc(C(F)(F)F)c2)n1)NNc1cnccn1 | 1.63 µM (active) |
| COc1cc(-c2cc(-c3cccc(O)c3)cnc2N)cc(OC)c1OC | 10.3 µM (active) |
| COc1c(N2CC3CCCNC3C2)c(F)cc2c(=O)c(C(=O)O)cn(C3CC3)c12 (stereo unspecified) | inactive |
| COc1ccc(Cl)cc1[C@@]1(F)C(=O)Nc2cc(C(F)(F)F)ccc21 | 7.28 µM (active) |
| C[C@H](NC(=O)C(C)(C)Oc1ccc(C(F)(F)F)cn1)[C@@H](Cc1ccc(Cl)cc1)c1cccc(C#N)c1 | 16.3 µM (active) |

Test: Primary qHTS for inhibitors of nuclear receptor binding SET domain protein 2 (NSD2) in an RCH-ACV wild type WT cells (2C) (AID 1645877)
Conditions: RCH-ACV (leukaemia line) NSD2 WT (2C) viability, CellTiter-Glo, 72 h; series mostly up to 44.9 µM

| SMILES | Potency |
| --- | --- |
| CC(=O)N1CCN([C@H]2CCN(C(=O)N(C)[C@H](C)c3cc(C(F)(F)F)cc(C(F)(F)F)c3)[C@@H](c3ccc(F)cc3C)C2)CC1 | 14.5 µM (active) |
| Fc1ccccc1CNCc1ccc(-c2ccnc3[nH]ccc23)cc1 | 11.5 µM (active) |
| CCCCc1nc(C)c(CC(=S)N(C)C)c(=O)n1Cc1ccc(-c2ccccc2-c2nn[nH]n2)cc1 | inactive |
| Clc1ccccc1CNCC1CCC(CNCc2ccccc2Cl)CC1 (stereo unspecified) | 20.5 µM (active) |
| CNc1nc(-c2ccc3c(N)n[nH]c3c2)cc(N2CC(C(=O)NC3CCCCC3)CCC2C)n1 (stereo unspecified) | 1.15 µM (active) |
| CC[C@H]1OC(=O)[C@H](C)[C@@H](O[C@H]2C[C@@](C)(OC)[C@@H](O)[C@H](C)O2)[C@H](C)[C@@H](O[C@@H]2O[C@H](C)C[C@H](N(C)C)[C@H]2O)[C@](C)(O)C[C@@H](C)/C(=N/OCOCCOC)[C@H](C)[C@@H](O)[C@]1(C)O | inactive |
| C[C@@H](CN1CCC(n2c(=O)[nH]c3cc(Cl)ccc32)CC1)NC(=O)c1ccc2ccccc2c1 | 16.3 µM (active) |
| CN(C)CC(=O)Nc1ccc2[nH]c(=O)c3ccccc3c2c1 | 23 µM (active) |
| C=C1C(=O)O[C@@H]2/C=C(/C)CC3C=C(C[C@H](OC(=O)/C(C)=C\C)[C@@H]12)C(=O)O3 (stereo partly specified) | 3.58 µM (active) |
| COc1ccc2c(c1)CN(C(=O)CCN1CCC(Cc3ccccc3)CC1)CCS2 | 10 µM (active) |
| COc1ccc(-c2nc(-c3cc(C(F)(F)F)cc(C(F)(F)F)c3)n(Cc3ccc(C(N)=O)cc3)c2-c2ccc(OC)cc2)cc1 | inactive |
| CC(=O)Nc1ccc(C(=O)Nc2ccccc2N)cc1 | 2.82 µM (active) and 3.72 µM (active) |
| C=C(C(=O)O)C1CC2=C(C)C(=O)CC2C(C)CC1O (stereo unspecified) | 5.78 µM (active) |
| C=C1C(=O)O[C@@H]2C[C@@]3(C)CCC[C@H](C)C3=C[C@H]12 | 12.9 µM (active) |
| C=C1C(=O)O[C@@H]2[C@H]1[C@H](O)C[C@]1(C)[C@@H](O)CC=C(C)[C@@H]21 | 7.28 µM (active) |
| CC(C)c1ccc(NC(=O)C(c2ccccc2)N(C)C(=O)Cc2c[nH]c3ccccc23)cc1 (stereo unspecified) | 20.5 µM (active) |
| Cc1cc(C)c(NC(=O)N(Cc2ccc3c(c2)Cc2ccccc2-3)C2CCCCCC2)c(C)c1 | inactive |
| C[N+]1(C)[C@@H]2CC[C@H]1CC(OC(=O)C(O)c1ccccc1)C2 (stereo partly specified) | inactive |
| CCOc1ccc(-c2nc(-c3cccc4c3CCC4NCCO)no2)cc1OCC (stereo unspecified) | 7.28 µM (active) |
| CCC(=O)c1cc(-c2ccc(Cl)cc2)n(-c2ccc(S(N)(=O)=O)cc2)c1C | 16.3 µM (active) |
| O=C(/C=C/n1cnc(-c2cc(C(F)(F)F)cc(C(F)(F)F)c2)n1)NNc1cnccn1 | 2.05 µM (active) |
| COc1cc(-c2cc(-c3cccc(O)c3)cnc2N)cc(OC)c1OC | 12.9 µM (active) |
| COc1c(N2CC3CCCNC3C2)c(F)cc2c(=O)c(C(=O)O)cn(C3CC3)c12 (stereo unspecified) | inactive |
| COc1ccc(Cl)cc1[C@@]1(F)C(=O)Nc2cc(C(F)(F)F)ccc21 | 5.78 µM (active) |
| C[C@H](NC(=O)C(C)(C)Oc1ccc(C(F)(F)F)cn1)[C@@H](Cc1ccc(Cl)cc1)c1cccc(C#N)c1 | 20.5 µM (active) |
